Source: PubChem BioAssay
The entries come from a sample that favours hits as a whole.
TbPYK inhibitor: qHTS of Trypanosoma Brucei Inhibitors. 0.12% of 410,000 active. pyruvate kinase (Trypanosoma brucei), Q57TT1. TbPYK enzyme, Kinase-Glo Plus ATP luminescence, 45 min. Potency, µM (titrated, usually from 76.8 µM), for inactives: at the top dose activity, negative = inhibition, most hits filed as inhibitors; note: potency is the fitted concentration of half-maximal effect; % is set by controls: 0 for no effect and ±100 for the full control effect; nearly all actives have a fitted effect of over 50% in size
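Readout: single end-point luminescence (Kinase-Glo Plus, 10 min). Reaction conditions were TbPYK/substrate plus 130 uM ADP, 45 min at RT, pH 7.2 TEA buffer. No-enzyme wells served as controls, and data were normalized before concentration-response fitting.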
LmPK inhibitor: qHTS Assay for Inhibitors of Leishmania Mexicana Pyruvate Kinase (LmPK). purified LmPK, Kinase-Glo ATP luminescence, 1 h. Potency, µM (titrated, usually from 57.5 µM), for the others: at the highest dose activity change, negative = inhibition, actives largely listed as inhibitors. 0.37% of 290,000 active. AID 1721, 2009; note: potency is the fitted concentration of half-maximal effect; % is set by controls: 0 for no effect and ±100 for the full control effect
Target sequence (Q27686 whole entry, looked up): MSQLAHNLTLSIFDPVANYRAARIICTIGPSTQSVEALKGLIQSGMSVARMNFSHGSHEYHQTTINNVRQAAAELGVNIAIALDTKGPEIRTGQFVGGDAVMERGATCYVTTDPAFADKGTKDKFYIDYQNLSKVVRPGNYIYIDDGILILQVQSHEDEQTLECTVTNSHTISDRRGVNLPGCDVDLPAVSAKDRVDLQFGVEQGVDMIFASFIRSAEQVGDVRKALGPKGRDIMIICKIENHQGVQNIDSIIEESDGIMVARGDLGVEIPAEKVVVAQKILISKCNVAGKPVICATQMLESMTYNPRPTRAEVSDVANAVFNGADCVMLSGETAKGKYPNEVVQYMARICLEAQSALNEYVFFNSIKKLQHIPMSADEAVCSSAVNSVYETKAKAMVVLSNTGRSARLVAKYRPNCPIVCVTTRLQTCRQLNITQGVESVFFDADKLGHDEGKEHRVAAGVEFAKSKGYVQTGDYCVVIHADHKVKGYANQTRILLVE
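Screened at intermediate enzyme activity to detect both inhibitors and activators: LmPK at 0.1 nM, with a 0.5 nM enzyme column as activation reference. PEP 0.5 mM, ADP 0.1 mM; ATP detected by luminescence after 1 h.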
Giardia FBPA inh: qHTS Assay for Inhibitors of Fructose-1,6-bisphosphate Aldolase from Giardia Lamblia; A8B2U2; purified Giardia FBPA; Potency, µM (top dose mostly 59.6 µM), inactives show at the highest dose activity, negative = inhibition, most hits filed as inhibitors; 0.71% of 290,000 active; AID 2451, 2010; note: potency is the fitted concentration of half-maximal effect; % is set by controls: 0 for no effect and ±100 for the full control effect; nearly all actives have a fitted effect of over 55% in size
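Giardia FBPA (40 nM reagent) was preincubated 10 min at RT with compound (up to 57.5 uM final), then substrate plus GAPDH/TPI/NAD/arsenate coupling system with diaphorase/resazurin was added; resorufin fluorescence (525/598 nm) was read after 20 min.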
RE007 growth inh: qHTS Assay for Inhibitors of the HIV-1 protein Vpr. S. pombe RE007 Vpr strain, BacTiter-Glo ATP luminescence, 24 h. Potency, µM (series often up to 92.2 µM), for inactives: at the top dose activity change, negative = less growth, actives largely listed as inhibitors. 0.21% of 360,000 active. AID 651644, 2012; active = well fitted falling curve with a large enough effect; inconclusive = small, poorly fitted or top-dose-only effect; inactive = no such curve, though single readings can be large or run the other way; note: potency is the fitted concentration of half-maximal effect; % is set by controls: 0 for no effect and ±100 for the full control effect; nearly all actives have a fitted effect of over 50% in size
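Fission yeast RE007 carrying one integrated HIV-1 vpr copy, seeded at OD 0.01 in PMG+AL medium with 23 nL pinned compound. Grown 24 h at 30 degrees; viability read by BacTiter-Glo luminescence after 5 min.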
Shiga toxin inh: A qHTS for Small Molecule Inhibitors of Shiga Toxin | Vero cells, Shiga toxin protein synthesis inhibition reporter | inhibition, % at 38.7 µM | 9.2% of 290,000 active | AID 2315, 2010; in the data active = inhibition mostly above about 28%, no sharp cut-off; inactive = mostly below about 43%; note: 0% is about no effect
CHX counter: Cycloheximide Counterscreen for Small Molecule Inhibitors of Shiga Toxin | AID 2314, 2010 | cell reporter, cycloheximide protein synthesis inhibition counterscreen | 12% of 300,000 active | max response, %; in the data active = max response mostly above about 13%, no sharp cut-off; inactive = mostly below about 14%; note: read at 38.3 µM for the half of the compounds with a filed dose; 0% is about no effect
* = called active by the depositor; [ ] = dose if it differs, or a comment. Unless noted, calls come from the whole dose curve; as a rule, active = well fitted curve in the direction sought with a large enough effect; inconclusive = small, poorly fitted or top-dose-only effect, or another doubt; inactive = no such curve, though single readings can be large; an effect the other way counts as inactive or inconclusive.

Screening CCCCCCOc1ccc(OCC(O)CN2C(=O)NC(C)(C)C2=O)cc1 (centres undefined) returned TbPYK inhibitor 1%, LmPK inhibitor 8%, Giardia FBPA inh 5%, RE007 growth inh -12%, Shiga toxin inh 175* and CHX counter 43*.
Screening Cc1cc(NC(=O)c2ccc(OCC3CCCO3)cc2)ccc1Br (centres undefined) returned TbPYK inhibitor 0% and RE007 growth inh 15%.
For COc1ccccc1CNC(=O)c1cccn1-c1nnc(N2CCCC2)s1 the results were TbPYK inhibitor -4%[15.4 µM].
`O=C(Nc1ccc(Cl)cc1)N1CC=CCC1` gave TbPYK inhibitor -5%, LmPK inhibitor -17%, Giardia FBPA inh 2%, RE007 growth inh -9%, Shiga toxin inh 109* and CHX counter 84*.
Cc1cccc(C(=O)NCC(=O)OCC(=O)c2cc(C)n(CC3CCCO3)c2C)c1 (centres undefined) was read as TbPYK inhibitor -5%, LmPK inhibitor 5%, Giardia FBPA inh -1%, RE007 growth inh 0%, Shiga toxin inh 89* and CHX counter 48*.
`COc1ccc(C(=O)/C=C/c2ccsc2)cc1CSCC(=O)O` gave TbPYK inhibitor 9%, LmPK inhibitor -7%, RE007 growth inh -6%, Shiga toxin inh -11 and CHX counter -2.
Screening CC(=O)N1CCc2c(sc3c2c(=O)n(-c2ccccc2Cl)c(=O)n3C)C1 returned TbPYK inhibitor -4%.
For CCCCCCCCCCCCCC[C@@H](O)[C@@H](O)[C@H](CO)NC(C)=O the results were Giardia FBPA inh 1%, Shiga toxin inh -6 and CHX counter -2.
`O=C(O)c1cccc2c1C(=O)c1ccc(-c3ccc(Cl)c(C(F)(F)F)c3)cc1S2(=O)=O` gave TbPYK inhibitor 8% and RE007 growth inh 14%.
For O=S(=O)(/C=C/c1ccccc1)Oc1ccccc1 the results were TbPYK inhibitor 1%, LmPK inhibitor -1%, Giardia FBPA inh 6%, RE007 growth inh 3%, Shiga toxin inh 21 and CHX counter 28*.
COc1ccc(-c2nnc(SCc3nnc(-c4ccc(Cl)cc4)o3)n2-c2ccccc2)cc1 was read as TbPYK inhibitor -10%, LmPK inhibitor -1%, Giardia FBPA inh 8%, RE007 growth inh 0%, Shiga toxin inh 57 and CHX counter 24*.
CSc1cccc(NC(=O)C(c2ccccc2)N2Cc3ccccc3C2=O)c1 (centres undefined) was read as TbPYK inhibitor -1%.
For CCOC(=O)CNC(=O)CSc1nnc(Cn2c(=O)sc3ccccc32)n1C the results were TbPYK inhibitor -5%, LmPK inhibitor -1%, Giardia FBPA inh 0%, RE007 growth inh 3%, Shiga toxin inh 11 and CHX counter 18*.
O=C1C(Cl)=C(NCCc2ccccc2)C(=O)c2ccccc21 was read as TbPYK inhibitor inconclusive and RE007 growth inh 6.3µM*.
`O=C(/C=C/c1ccc2c(c1)OCCO2)N1CCN(c2ccc(F)cc2)CC1` gave TbPYK inhibitor -4%, LmPK inhibitor 0%, Giardia FBPA inh 1%, RE007 growth inh 14%, Shiga toxin inh -12 and CHX counter -1.
For COc1ccc(-n2nc([N+](=O)[O-])c(=NCCc3cccc(C)c3)n2O)cc1 the results were TbPYK inhibitor 2%, LmPK inhibitor 3%, Giardia FBPA inh -13%, RE007 growth inh 11%, Shiga toxin inh -1 and CHX counter 10.
Nc1nonc1C(=O)N/N=C/c1ccc(Br)o1 was read as TbPYK inhibitor -4%, LmPK inhibitor -12%, Giardia FBPA inh -10%, RE007 growth inh 6%, Shiga toxin inh 72* and CHX counter 39*.
O=C(Cn1nnc(-c2ccccc2Cl)n1)N1CCCCC1 was read as TbPYK inhibitor -5%, LmPK inhibitor 0%, Giardia FBPA inh 4%, RE007 growth inh 12%, Shiga toxin inh 110* and CHX counter 27*.
`CCOc1cccc(OCCOCCN(C)C)c1` gave TbPYK inhibitor -7%, LmPK inhibitor -10%, Giardia FBPA inh -19%, Shiga toxin inh 52* and CHX counter 12.
For Cc1nc(-c2cccc(NC(=O)c3ccco3)c2)cs1 the results were TbPYK inhibitor -2%, LmPK inhibitor -5%, RE007 growth inh -23%, Shiga toxin inh 45 and CHX counter 27*.
Screening O=C(Nc1ccc(N2CCN(Cc3ccccc3)CC2)cc1)c1ccco1 returned TbPYK inhibitor -2%, LmPK inhibitor -1%, RE007 growth inh 2%, Shiga toxin inh 65* and CHX counter 13*.
`Cc1ccc(C(=O)Nc2ccncc2)cc1[N+](=O)[O-]` gave TbPYK inhibitor 0%, LmPK inhibitor 0%, Giardia FBPA inh 14%, RE007 growth inh -1%, Shiga toxin inh -7 and CHX counter -3.
O=C(CCC1CCCC1)NC1CCCCC1 was read as TbPYK inhibitor 5%, LmPK inhibitor -2%, Giardia FBPA inh 3%, RE007 growth inh 6%, Shiga toxin inh 65* and CHX counter 18*.
For Oc1[nH]c2ccccc2c1N=Nc1ccccc1F the results were TbPYK inhibitor 5%, LmPK inhibitor -3%, Giardia FBPA inh 0%, RE007 growth inh -2%, Shiga toxin inh 125* and CHX counter 21*.
`COc1cc(C(=O)N2CCCC(c3nc(-c4cccs4)no3)C2)cc(OC)c1OC` (centres undefined) gave TbPYK inhibitor -17%, LmPK inhibitor -1%, Giardia FBPA inh 6%, RE007 growth inh 4%, Shiga toxin inh -6 and CHX counter -1.
For CCCOc1ccc(C2C(=O)N(C3CCCCCC3)CC(=O)N2Cc2ccc(OC)cc2)cc1OC (centres undefined) the results were TbPYK inhibitor -4%.
Screening CN(C)CCN(C(=O)c1ccc(N2C(=O)CCC2=O)cc1)c1nc2cc3c(cc2s1)OCCO3 returned LmPK inhibitor 0%, Giardia FBPA inh -11%, Shiga toxin inh 60* and CHX counter 38*.
For CC(=O)c1ccc(NC(=O)CCc2c(C)nc3ncnn3c2C)cc1 the results were TbPYK inhibitor 1%, LmPK inhibitor -4%, Giardia FBPA inh 0%, RE007 growth inh 16%, Shiga toxin inh 61* and CHX counter 21*.
